Results from PubChem BioAssay (NCI).
Compounds without any hit were thinned out: in the full panel of roughly 79,000, 15% have a hit. Activity calls are given as the source filed them. Rule as the data show it: active = growth inhibition above about 70%; inactive = the rest.

Experiments:
[1] = NCI Yeast Anticancer Drug Screen. Data for the mec2-1 strain (AID 157); settings: S. cerevisiae mec2-1 strain, active compounds read high
Method in brief: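 Each compound was tested on mec2-1 yeast, a strain altered in DNA damage repair or cell cycle control. Growth inhibition is reported relative to vehicle.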

[2] = NCI Yeast Anticancer Drug Screen. Data for the rad14 strain (AID 159);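 also: 0% = growth of vehicle-treated control cultures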; settings: S. cerevisiae rad14 strain growth inhibition, active compounds read high
Method in brief: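 A mutant yeast strain defective in DNA damage repair is treated with compound; inhibition of its growth is scored against untreated, vehicle-exposed cultures.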

[3] = NCI Yeast Anticancer Drug Screen. Data for the sgs1 mgt1 strain (AID 161);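 also: 0% = growth of cultures given vehicle only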; settings: S. cerevisiae sgs1 mgt1 strain, active compounds read high
Method in brief: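 Inhibition of yeast growth, normalised to vehicle-treated controls, is reported for a strain bearing genetic alterations in DNA damage repair.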

[4] = NCI Yeast Anticancer Drug Screen. Data for the CLN2oe strain (AID 163);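 also: 0% = growth of vehicle-only control cultures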; settings: S. cerevisiae CLN2oe strain, active compounds read high
Method in brief: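 First, the altered yeast strain was treated with each compound; second, its growth was measured; finally, inhibition was derived by comparison with vehicle controls.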

[5] = NCI Yeast Anticancer Drug Screen. Data for the cln2 rad14 strain (AID 165);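 also: 0% = growth equal to vehicle treated cultures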; settings: S. cerevisiae cln2 rad14 strain, active compounds read high
Method in brief: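 Test compounds were added to cln2 rad14 yeast cultures; inhibition of growth was then determined by comparison with vehicle treatment.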

[6] = NCI Yeast Anticancer Drug Screen. Data for the bub3 strain (AID 167); settings: S. cerevisiae bub3 mutant strain, active compounds read high
Method in brief: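 Steps: expose the mutant yeast strain to compound; grow alongside vehicle-treated cultures; measure growth; express inhibition against the vehicle cultures.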

[7] = NCI Yeast Anticancer Drug Screen. Data for the wt2 strain (AID 169);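 also: 0% = growth of vehicle-treated yeast cultures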; settings: S. cerevisiae wt2 strain growth inhibition, active compounds read high
Method in brief: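 The panel's yeast strains carry defined changes in DNA repair or cell cycle genes. Each strain is grown with compound, and growth loss is scored relative to vehicle.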

[8] = NCI Yeast Anticancer Drug Screen. Data for the sgs1 strain (AID 173);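 also: 0% = growth of vehicle-only control cultures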; settings: S. cerevisiae sgs1 mutant, active compounds read high
Method in brief: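 Vehicle-treated cultures served as reference for growth inhibition of a yeast strain altered in DNA damage repair or cell cycle control after compound exposure.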

[9] = NCI Yeast Anticancer Drug Screen. Data for the mlh1 rad18 strain (AID 175); settings: S. cerevisiae mlh1 rad18 strain growth inhibition, active compounds read high
Method in brief: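 Inhibition values reflect reduced growth of mutant yeast versus vehicle-treated controls following compound exposure; the mutations affect DNA damage repair.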

[10] = NCI Yeast Anticancer Drug Screen. Data for the rad18 strain (AID 177); settings: S. cerevisiae rad18 mutant growth inhibition, active compounds read high
Method in brief: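 Steps: expose repair-mutant yeast to compound; measure growth; express as inhibition relative to vehicle control.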

[11] = NCI Yeast Anticancer Drug Screen. Data for the rad52 strain (AID 147);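 also: 0% = growth of vehicle-treated control cultures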; settings: S. cerevisiae rad52 mutant growth inhibition, active compounds read high
Method in brief: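 Inhibition of yeast growth, referenced to vehicle controls, was the measured output for a strain with defective DNA damage repair.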

[12] = NCI Yeast Anticancer Drug Screen. Data for the wt1 strain (AID 149);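 also: 0% = growth of vehicle-treated wt1 cultures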; settings: S. cerevisiae wt1 strain (SPY 50644) growth inhibition, active compounds read high
Method in brief: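 Compounds are added to wt1 yeast cultures. Growth is then measured. Inhibition is expressed relative to vehicle-treated controls.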

[13] = NCI Yeast Anticancer Drug Screen. Data for the rad50EPP+ strain (AID 151);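 also: 0% = growth of vehicle-treated control cultures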; settings: S. cerevisiae rad50 mutant strain, active compounds read high
Method in brief: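 Genetically defined yeast (rad50EPP+, DNA damage repair alteration) is grown with compound, and inhibition of growth is expressed relative to vehicle-treated controls.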

[14] = NCI Yeast Anticancer Drug Screen. Data for the mgt1 strain (AID 153); settings: S. cerevisiae mgt1 mutant growth inhibition, active compounds read high
Method in brief: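 In the mgt1 strain, test compounds were added and growth inhibition was determined relative to vehicle-treated controls.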

[15] = NCI Yeast Anticancer Drug Screen. Data for the rad50 strain (AID 155);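 also: 0% = growth of vehicle-only cultures of the same strain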; settings: S. cerevisiae rad50 strain growth inhibition, active compounds read high
Method in brief: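 Inhibition values express reduced yeast growth in compound-treated cultures relative to vehicle-treated controls.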

[16] = at 5.0 µM (retest, dose inferred, filed as 0.5)
[17] = at 50.0 µM (retest, dose inferred, filed as 5.0)

Measured: growth inhibition

CC(=O)Nc1ccc2c(c1)Cc1cc(N=C3C=CC(=O)O3)ccc1-2
inactive: [1]; at 50.0 µM 15.8% | [2]; at 1.2 µM 12% | [2]; at 3.7 µM 27% | [3]; [16] 54% | [3]; at 50.0 µM 49.1% | [4]; at 1.2 µM 6% | [4]; at 3.7 µM 16% | [4]; at 11.0 µM 47% | [5]; [16] 9% | [5]; at 50.0 µM 24.9% | [6]; at 1.2 µM -1% | [6]; at 3.7 µM 7% | [6]; [16] 32% | [6]; at 50.0 µM 29.5% | [7]; at 1.2 µM 0% | [7]; at 3.7 µM 18% | [8]; at 1.2 µM 14% | [8]; at 3.7 µM 34% | [9]; at 50.0 µM 0.7% | [10]; at 1.2 µM 12% | [10]; at 3.7 µM 31%
active: [1]; [16] 87% | [1]; at 11.0 µM 89% | [1]; at 33.0 µM 99% | [1]; [17] 99% | [1]; at 100.0 µM 99% | [2]; at 11.0 µM 84% | [2]; at 33.0 µM 99% | [2]; at 100.0 µM 99% | [3]; [17] 99% | [4]; at 33.0 µM 99% | [4]; at 100.0 µM 99% | [5]; [17] 99% | [6]; at 11.0 µM 72% | [6]; at 33.0 µM 99% | [6]; [17] 99% | [6]; at 100.0 µM 98% | [7]; at 11.0 µM 93% | [7]; at 33.0 µM 99% | [7]; at 100.0 µM 95% | [8]; at 11.0 µM 92% | [8]; at 33.0 µM 99% | [8]; at 100.0 µM 99% | [9]; [16] 82% | [9]; [17] 99% | [10]; at 11.0 µM 91% | [10]; at 33.0 µM 99% | [10]; at 100.0 µM 99%

CCCCCCCCCCCC(O)S(=O)(=O)O (stereo unspecified)
active: [14]; at 100.0 µM 70% | [1]; at 100.0 µM 74% | [2]; at 100.0 µM 95% | [7]; at 100.0 µM 98% | [8]; at 100.0 µM 96%
inactive: [11]; at 1.2 µM 0% | [11]; at 3.7 µM 0% | [11]; at 11.0 µM -3% | [11]; at 33.0 µM 2% | [11]; at 100.0 µM 55% | [12]; at 1.2 µM -2% | [12]; at 3.7 µM -1% | [12]; at 11.0 µM -4% | [12]; at 33.0 µM 1% | [12]; at 100.0 µM 15% | [13]; at 1.2 µM 7% | [13]; at 3.7 µM 3% | [13]; at 11.0 µM 7% | [13]; at 33.0 µM 15% | [13]; at 100.0 µM 58% | [14]; at 1.2 µM -3% | [14]; at 3.7 µM 0% | [14]; at 11.0 µM -2% | [14]; at 33.0 µM -1% | [15]; at 1.2 µM 4% | [15]; at 3.7 µM 3% | [15]; [16] -13% | [15]; at 11.0 µM -2% | [15]; at 33.0 µM 2% | [15]; [17] 20% | [15]; at 50.0 µM -3.6% | [15]; at 100.0 µM 50% | [1]; at 1.2 µM -1% | [1]; at 3.7 µM 0% | [1]; [16] -17% | [1]; at 11.0 µM -2% | [1]; at 33.0 µM -1% | [1]; [17] -23% | [1]; at 50.0 µM 37.9% | [2]; at 1.2 µM 3% | [2]; at 3.7 µM 4% | [2]; at 11.0 µM 2% | [2]; at 33.0 µM 10% | [3]; [16] -10% | [3]; [17] 17% | [3]; at 50.0 µM 0.05% | [4]; at 1.2 µM -2% | [4]; at 3.7 µM -1% | [4]; at 11.0 µM -2% | [4]; at 33.0 µM -2% | [4]; at 100.0 µM 66% | [5]; [16] -5% | [5]; [17] 6% | [5]; at 50.0 µM -14.4% | [6]; at 1.2 µM 1% | [6]; at 3.7 µM -1% | [6]; [16] 0% | [6]; at 11.0 µM -2% | [6]; at 33.0 µM 0% | [6]; [17] 59% | [6]; at 50.0 µM 7.55% | [6]; at 100.0 µM 12% | [7]; at 1.2 µM -4% | [7]; at 3.7 µM -9% | [7]; at 11.0 µM -7% | [7]; at 33.0 µM -11% | [8]; at 1.2 µM 1% | [8]; at 3.7 µM -2% | [8]; at 11.0 µM -12% | [8]; at 33.0 µM 6% | [9]; [16] 7% | [9]; [17] 39% | [9]; at 50.0 µM 17.4%
